# About 79,000 compounds went through this panel and 15% of them were active in at least one assay; those are over-represented in the sample as a whole. Values without a mark were called inactive. Calls of active or inactive are those of the source. Cut-off read from the data, not from the text of the source: active = growth inhibition above about 70%; inactive = the rest.
# Experiments:
# [1] = NCI Yeast Anticancer Drug Screen. Data for the rad50 strain (AID 155);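 note: 0% = growth of vehicle-only cultures of the same strain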; conditions: S. cerevisiae rad50 strain growth inhibition, active compounds read high
# Outline: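 Genetically altered yeast (DNA repair pathway); compound treatment; growth inhibition vs vehicle ctrl.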
# [2] = NCI Yeast Anticancer Drug Screen. Data for the mec2-1 strain (AID 157); conditions: S. cerevisiae mec2-1 strain, active compounds read high
# Outline: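 Test agents were screened against the mec2-1 yeast strain, with defined DNA repair or cell cycle alteration. Growth was scored as inhibition against vehicle-only controls.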
# [3] = NCI Yeast Anticancer Drug Screen. Data for the sgs1 mgt1 strain (AID 161);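 note: 0% = growth of cultures given vehicle only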; conditions: S. cerevisiae sgs1 mgt1 strain, active compounds read high
# Outline: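 Read-out: growth inhibition vs vehicle controls. Cells: mutant yeast strain deficient in DNA damage repair.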
# [4] = NCI Yeast Anticancer Drug Screen. Data for the cln2 rad14 strain (AID 165);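 note: 0% = growth equal to vehicle treated cultures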; conditions: S. cerevisiae cln2 rad14 strain, active compounds read high
# Outline: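 Growth of compound-exposed yeast (cln2 rad14 genotype) measured and expressed as inhibition relative to vehicle.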
# [5] = NCI Yeast Anticancer Drug Screen. Data for the bub3 strain (AID 167); conditions: S. cerevisiae bub3 mutant strain, active compounds read high
# Outline: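 Yeast carrying a defined mutation is treated with each compound, and growth is compared with that of vehicle-exposed cells to give inhibition.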
# [6] = NCI Yeast Anticancer Drug Screen. Data for the mlh1 rad18 strain (AID 175); conditions: S. cerevisiae mlh1 rad18 strain growth inhibition, active compounds read high
# Outline: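 In this whole-cell yeast screen, a strain with altered DNA damage repair is challenged with compound, and its growth is measured against matched vehicle-treated controls.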
# [7] = at 5.0 µM (retest, dose inferred, filed as 0.5)
# [8] = at 50.0 µM (retest, dose inferred, filed as 5.0)
SMILES,"growth inhibition [1, 7]","growth inhibition [1, 8]",growth inhibition ([1]; at 50.0 µM),"growth inhibition [2, 7]","growth inhibition [2, 8]",growth inhibition ([2]; at 50.0 µM),"growth inhibition [3, 7]","growth inhibition [3, 8]",growth inhibition ([3]; at 50.0 µM),"growth inhibition [4, 7]","growth inhibition [4, 8]",growth inhibition ([4]; at 50.0 µM),"growth inhibition [5, 7]","growth inhibition [5, 8]",growth inhibition ([5]; at 50.0 µM),"growth inhibition [6, 7]","growth inhibition [6, 8]",growth inhibition ([6]; at 50.0 µM)
CCCCCOC(=O)c1ccc(O)cc1,-3%,98% (active),-3.65%,7%,100% (active),36%,2%,99% (active),51.2%,-9%,97% (active),13.1%,32%,99% (active),88.9% (active),3%,99% (active),15.4%
Cc1c(N=Nc2c(S(=O)(=O)O)cc3cc(S(=O)(=O)O)c(N=Nc4c(C)n(C)n(-c5ccccc5)c4=O)c(O)c3c2O)c(=O)n(-c2ccccc2)n1C,-20%,-13%,3.25%,-18%,-31%,32.8%,-7%,26%,4.15%,7%,8%,36.4%,-19%,-11%,-29.4%,5%,-7%,-6.6%
Cc1cc(Br)cc(C)c1NC(=O)C(=O)C(C(=O)c1ccc2ccccc2c1)C1OC(=O)c2ccccc21 (configuration not stated),4%,38%,12.5%,4%,19%,14.3%,10%,11%,27.7%,1%,-14%,70% (active),5%,23%,31.5%,4%,19%,31.8%
Clc1ccc(COC(CN2CCOCC2)c2ccccc2)c(Cl)c1 (configuration not stated),2%,89% (active),94.8% (active),8%,92% (active),96.2% (active),19%,98% (active),96% (active),11%,83% (active),98.2% (active),23%,95% (active),94.9% (active),11%,87% (active),97.6% (active)
C=C(CSCCCCCCCCCCCC)C(=O)O,98% (active),97% (active),98.5% (active),99% (active),98% (active),98.9% (active),98% (active),97% (active),98.5% (active),98% (active),96% (active),94.3% (active),98% (active),96% (active),99.3% (active),99% (active),97% (active),96.7% (active)
O=C(Nc1cc(Cl)ccc1Cl)Nc1ccc(Cl)cc1C(=O)c1ccccc1,98% (active),99% (active),84.9% (active),97% (active),98% (active),91.6% (active),27%,95% (active),88.9% (active),73% (active),92% (active),88% (active),71% (active),87% (active),79.3% (active),100% (active),99% (active),88.2% (active)
CCC[CH2][Sn]([CH2]CCC)([O]C(=O)c1cc(F)cc(F)c1)[O][Sn]([CH2]CCC)([CH2]CCC)[O]C(=O)c1cc(F)cc(F)c1,48%,88% (active),83% (active),57%,97% (active),88.7% (active),40%,95% (active),89.7% (active),30%,88% (active),85.8% (active),49%,99% (active),89% (active),44%,96% (active),87.7% (active)
Cc1ccc(N2C(=O)CSC2=S)cc1Br,7%,46%,95.1% (active),3%,11%,93% (active),4%,49%,94.9% (active),-1%,-11%,31.9%,-2%,24%,77.5% (active),3%,64%,95.2% (active)
C(=C\[P+](c1ccccc1)(c1ccccc1)c1ccccc1)/c1ccccc1,86% (active),99% (active),98.8% (active),94% (active),99% (active),99.7% (active),80% (active),99% (active),99.2% (active),76% (active),98% (active),98.1% (active),85% (active),98% (active),98.8% (active),91% (active),98% (active),99.1% (active)
CC1(C)N=C(N)N=C(N)N1c1cccc(OCc2cccc(N)c2)c1,-2%,1%,15.8%,12%,-5%,5.65%,-7%,1%,-8.35%,13%,-9%,65.5%,-20%,-4%,-36.9%,5%,1%,9.1%
N#CC(C#N)=Cc1ccc(Oc2ccccc2)cc1,2%,31%,88.2% (active),-21%,54%,82.1% (active),13%,56%,58.9%,25%,62%,66.3%,-6%,90% (active),83.7% (active),2%,77% (active),73.9% (active)
C/C(=N\NC(=S)N/N=C(\C)c1ccccn1)c1ccccn1,93% (active),99% (active),88.2% (active),90% (active),99% (active),91.5% (active),88% (active),99% (active),84.7% (active),93% (active),98% (active),88.2% (active),95% (active),99% (active),87.9% (active),93% (active),99% (active),83% (active)
Nc1[nH]cnc(=S)c1NC=O,-1%,-4%,13.9%,-1%,-5%,2.8%,-2%,-5%,35%,-4%,-5%,0.4%,0%,-3%,42.3%,-3%,-3%,-1.9%
O=[N+]([O-])c1ccccc1NCCO,1%,-2%,-10.2%,3%,0%,-5.65%,-2%,-12%,-0.15%,2%,4%,28.8%,3%,2%,-14.2%,2%,3%,-24.9%
C/C(=N/NC(=O)Nc1ccc(N=Nc2ccccc2)cc1)c1cccnc1,-10%,-6%,12.7%,-3%,-11%,-9.55%,2%,21%,19.6%,36%,-51%,-1.5%,7%,4%,10.8%,5%,25%,14.3%
COc1cccc(C2Nc3ccccc3C(=O)N2N2CCOCC2)c1 (configuration not stated),3%,-2%,50.9%,1%,6%,-7.2%,1%,0%,32.4%,0%,-6%,-21.6%,-2%,-5%,7.4%,-2%,-3%,-5.05%
CC(=O)c1cccc([N+](=O)[O-])c1,-2%,5%,27.4%,-2%,2%,-9.25%,-1%,2%,24.4%,-1%,-2%,44.9%,1%,7%,9.25%,-3%,3%,9%
Nc1cccc2c1[nH]c(=O)c1ccccc12,7%,70% (active),78.8% (active),5%,31%,64%,2%,33%,51.9%,-4%,40%,77.9% (active),-3%,98% (active),75.8% (active),9%,97% (active),91.2% (active)
CC(=O)OC1CCC2(C)C3CCC4(C)C(CCC4(Br)C(=O)CBr)C3CC(Br)C2(Br)C1 (configuration not stated),-1%,19%,68.8%,-5%,15%,52.2%,-5%,10%,53.4%,-2%,9%,26.9%,-3%,7%,49.5%,3%,-3%,76.4% (active)
